CYP2C19 act: cytochrome P450 2C19 (human) activation | recombinant CYP2C19, luciferin-H EGE luminescence; stronger effect = higher value; 0 = fully inhibited enzyme, 1 = untreated enzyme | activation factor at 5 µM | 96,000 tested, under 10 active | AID 1025;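 active = activation factor of at least 2 at 5 µM in the primary screen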;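 note: 0 = wells with 2.5 mM tranylcypromine and 1 = vehicle-only wells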
CYP2C19 inh: inhibitors of human CYP2C19; P33261; AID 778; CYP2C19 Supersomes, luciferin-H EGE luminescence, 30 min; 21% of 96,000 active; inhibition, % at 5 µM;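 active = CYP2C19 inhibition above a set limit at 5 µM in the primary screen, cut at about 50% in these data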;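 note: plate controls were negative control wells for no effect and 2.5 mM tranylcypromine positive control for full effect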
CYP2C9 inhib: human CYP2C9 inhibition; AID 777; P11712; inhibition, % at 5 µM; 20% of 96,000 active; CYP2C9 Supersomes, luciferin-H conversion, luminescence;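 active = blocking of liver enzyme CYP2C9 beyond about 50% at 5 µM, limit read from the data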
Target sequence (P11712 whole entry, looked up): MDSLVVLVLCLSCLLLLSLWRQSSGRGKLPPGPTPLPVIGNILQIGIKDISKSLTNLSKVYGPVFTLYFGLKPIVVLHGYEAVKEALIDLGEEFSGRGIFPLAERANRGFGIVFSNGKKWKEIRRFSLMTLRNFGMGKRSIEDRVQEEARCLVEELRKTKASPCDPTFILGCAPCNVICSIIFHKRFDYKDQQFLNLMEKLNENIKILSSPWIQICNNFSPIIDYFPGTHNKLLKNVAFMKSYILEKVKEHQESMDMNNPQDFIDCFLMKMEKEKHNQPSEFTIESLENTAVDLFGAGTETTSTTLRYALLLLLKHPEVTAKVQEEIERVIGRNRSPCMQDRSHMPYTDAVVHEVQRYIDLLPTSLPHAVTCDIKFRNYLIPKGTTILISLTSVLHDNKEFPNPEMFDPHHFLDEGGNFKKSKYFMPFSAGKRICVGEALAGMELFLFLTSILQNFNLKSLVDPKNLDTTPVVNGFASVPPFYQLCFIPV
CYP2C9 act: increases human cytochrome P450 2C9 activity; recombinant CYP2C9, luciferin-H conversion, luminescence; stronger effect = higher value; factor 1 = untreated enzyme, 0 = blocked; 1.4% of 96,000 active; P11712; activation factor at 5 µM; AID 1024;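 active = activation factor of 2 or more for CYP2C9 at a 5 µM dose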;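 note: 0 = sulfaphenazole-blocked wells and 1 = vehicle-only wells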
Measles CPE: protection of cells from measles virus; 1.5% of 140,000 active; Measles virus-infected cells, CPE protection, absorbance; AID 841; protection (pct of control), % at 4 µM; in the data active = protection mostly above about 24%, no sharp cut-off; inactive = mostly below about 26%
The depositor's hits bear a star. In the library only some 22% were active in any assay of this set; here they are far more common.

`CC1=NN(c2ccc(C)cc2C)C(=O)C1C(c1ccccc1O)C1C(=O)N(c2ccc(C)cc2C)N=C1C` (centres undefined) gave Measles CPE 11.
Screening CC(C)CCNC(=O)C(c1ccco1)N(Cc1cccs1)C(=O)Cn1nnc2ccccc21 (centres undefined) returned CYP2C19 act 0.3, CYP2C19 inh 73*, CYP2C9 inhib 59*, CYP2C9 act 0.4 and Measles CPE 1.
CCOC(=O)C1C(c2cc(OC)c(O)c(OC)c2)NC(=S)NC1(O)C(F)(F)F (centres undefined) was read as Measles CPE 36*.
CCOC(=O)N=S(=O)(Oc1ccc([N+](=O)[O-])cc1)c1ccccc1 (centres undefined) was read as CYP2C19 act 0.2, CYP2C19 inh 78*, CYP2C9 inhib 29, CYP2C9 act 0.7 and Measles CPE 7.
CSc1cccc(NC(=O)/C=C/c2cccc(Cl)c2)c1 was read as Measles CPE 6.
Screening Cc1ccc(C)c(OCCCCCn2ccnc2)c1 returned CYP2C19 act 0, CYP2C19 inh 100*, CYP2C9 inhib 100*, CYP2C9 act 0 and Measles CPE 3.
`O=C1NC(Cc2c[nH]c3ccccc23)C(=O)N1CCOc1ccc(F)cc1` (centres undefined) gave CYP2C19 act 0.3, CYP2C19 inh 74*, CYP2C9 inhib 71*, CYP2C9 act 0.3 and Measles CPE 19.
For CCCCCn1c(CN2CCN(c3cccc(Cl)c3)CC2)nc2c1c(=O)[nH]c(=O)n2C the results were CYP2C19 act 0.6, CYP2C19 inh 44, CYP2C9 inhib 59*, CYP2C9 act 0.4 and Measles CPE 5.
Screening Cc1noc(C)c1S(=O)(=O)NCCN1CCN(c2ccccc2)CC1 returned CYP2C19 act 1.1, CYP2C19 inh -6, CYP2C9 inhib -13, CYP2C9 act 1.1 and Measles CPE 7.
CCN1C(=O)c2cccc3c(S(=O)(=O)Nc4ccc(OC)cc4OC)ccc1c23 was read as CYP2C19 act 0.2, CYP2C19 inh 78*, CYP2C9 inhib 96*, CYP2C9 act 0 and Measles CPE 7.
Screening CCOC(=O)CS(=O)(=O)c1ccc2ccccc2c1 returned CYP2C19 act 0.1, CYP2C19 inh 87*, CYP2C9 inhib -193, CYP2C9 act 2.9* and Measles CPE 2.
Screening O=C(NCCc1cn2ccccc2n1)C1CCCCC1 returned CYP2C19 act 0.7, CYP2C19 inh 27, CYP2C9 inhib 14, CYP2C9 act 0.9 and Measles CPE 10.
Screening O=C(COC(=O)/C=C/c1cccs1)Nc1nc(-c2ccccc2)cs1 returned Measles CPE 14.
CCN(CC(=O)Nc1cccc(OC)c1)C(=O)C1CCN(C(=O)Nc2ccccc2)CC1 was read as CYP2C19 act 0.9, CYP2C19 inh 8, CYP2C9 inhib 3, CYP2C9 act 1 and Measles CPE 8.
For Cn1cc2c(=O)n(/N=C/c3ccccc3)cnc2n1 the results were Measles CPE 8.
`CC(=O)Nc1sc(/C(C#N)=C\c2cccc(Cl)c2)nc1-c1ccc(C)cc1` gave Measles CPE 9.
Screening Cc1cc(C(=O)COC(=O)C2=NNC(=O)CC2)c(C)n1-c1ccc(OC(F)F)cc1 returned CYP2C19 act 0.7, CYP2C19 inh 30, CYP2C9 inhib 27, CYP2C9 act 0.7 and Measles CPE 3.
C=CCn1c(CNC(=O)c2cccs2)n[nH]c1=S was read as Measles CPE 24.
`CCc1ccccc1NC(=O)COc1ccc2oc(-c3ccc(OC)cc3)cc(=O)c2c1` gave Measles CPE 12.
Screening CCOc1ccccc1CN1C(=O)NC(C)(c2ccccc2)C1=O (centres undefined) returned CYP2C19 act 0.1, CYP2C19 inh 94*, CYP2C9 inhib -12, CYP2C9 act 1.1 and Measles CPE 9.
For O=C(Cc1ccccc1Cl)NCCCn1ccnc1 the results were Measles CPE 8.
For Cc1ccc(NC(=O)N2CCc3ccccc3C2)cc1 the results were CYP2C19 act 0.1, CYP2C19 inh 93*, CYP2C9 inhib 12, CYP2C9 act 0.9 and Measles CPE 4.
Screening COc1ccc(-c2ccnc3nc(-n4cccc4)nn23)cc1 returned CYP2C19 act 0.7, CYP2C19 inh 26, CYP2C9 inhib 51*, CYP2C9 act 0.5 and Measles CPE 19.
For O=C(c1ccc(S(=O)(=O)Nc2ccc(F)cc2)cc1)N1CCN(C(=O)c2ccco2)CC1 the results were CYP2C19 act 0.6, CYP2C19 inh 44, CYP2C9 inhib 75*, CYP2C9 act 0.3 and Measles CPE 18.
For CCOc1ccc(OCC)c(NC(=O)Nc2ccc3c(c2)N(C)C(=O)CS3)c1 the results were CYP2C19 act 0.4, CYP2C19 inh 58*, CYP2C9 inhib 37, CYP2C9 act 0.6 and Measles CPE 0.
For Cc1nnc(SCC(=O)N2c3ccccc3Sc3ccccc32)n1N the results were CYP2C19 act 0.8, CYP2C19 inh 22, CYP2C9 inhib 3, CYP2C9 act 1 and Measles CPE 20.
OCCSc1nc2ccccc2n1CCOc1ccccc1 was read as CYP2C19 act 0.1, CYP2C19 inh 91*, CYP2C9 inhib 78*, CYP2C9 act 0.2 and Measles CPE 2.
For CCn1c(SCC(=O)c2ccc(O)c(O)c2)nnc1-c1ccccc1 the results were CYP2C19 act 0, CYP2C19 inh 98*, CYP2C9 inhib 24, CYP2C9 act 0.8 and Measles CPE 11.
NC(=O)C1CCN(c2nnnn2-c2ccccc2)CC1 was read as CYP2C19 act 0.6, CYP2C19 inh 42, CYP2C9 inhib 10, CYP2C9 act 0.9 and Measles CPE 4.
COc1ccccc1C(=O)NCc1ccc2c(c1)OCO2 was read as CYP2C19 act 0, CYP2C19 inh 95*, CYP2C9 inhib 52*, CYP2C9 act 0.5 and Measles CPE 0.
COP(=O)(/C=C/c1ccccc1)C(O)c1ccc(F)cc1 (centres undefined) was read as CYP2C19 act 0.7, CYP2C19 inh 29, CYP2C9 inhib -19, CYP2C9 act 1.2 and Measles CPE 4.
Screening COc1ccc2c(c1)c(=O)c(C(=O)O)c(-c1ccc3c(c1)OCO3)n2C returned Measles CPE 3.
N#CCCN(Cc1cccnc1)C(=O)c1ccc(S(=O)(=O)N2CCOCC2)cc1 was read as CYP2C19 act 1, CYP2C19 inh 3, CYP2C9 inhib 1, CYP2C9 act 1 and Measles CPE 4.
Screening C/C=C/c1ccccc1OCc1ccc(C(=O)OC)o1 returned CYP2C19 act 0.7, CYP2C19 inh 27, CYP2C9 inhib 22, CYP2C9 act 0.8 and Measles CPE 2.
`Cc1cccc(Oc2ccccc2N)c1` gave CYP2C19 act 0.7, CYP2C19 inh 34, CYP2C9 inhib -22, CYP2C9 act 1.2 and Measles CPE 1.

Compound activity as filed in PubChem.
